According to PubChem BioAssay (NCATS):
Results filed as inconclusive are left out. Unmarked numbers belong to inactive results. Calls of active or inactive are those of the source. Calls follow the shape of the dose curve; as a rule, active = well fitted inhibition curve with a large enough effect; inconclusive = small, poorly fitted or top-dose-only effect; inactive = flat fitted curve, though single readings scatter. Numbered stars: 1 amine (or outer) side, 2 acyl side, 3 side chain; on linkers, the order of the positions; unused ones are H or OH. Bridge positions count the residues as written; N and C are the ends. Square brackets hold non-standard residues; d marks the D form. Peptide text beside a SMILES is read from it. I, II: the chains in the order shown. Actinocin(9to1) = Cc1c2oc3c(C)ccc(C(=O)[*:1])c3nc-2c(C(=O)[*:2])c(N)c1=O; NMeV = CN[C@H](C(=O)O)C(C)C; Sar = CNCC(=O)O

Test: qHTS to identify inhibitors of the type 1 interferon - major histocompatibility complex class I in skeletal muscle: primary screen against the NCATS Pharmaceutical Collection (AID 1347407)
Conditions: human skeletal muscle cells, IFN-b-induced MHC-I HiBiT luminescence, 24 h; series mostly up to 45.9 µM; activity change, negative = inhibition: at the top concentration
How it was run: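 Immortalized human myoblasts (C25cl48) with HiBiT knocked into endogenous HLA-B*08:01 were stimulated with 4 ng/ml IFN-beta and treated with compounds (8-point, 1:5, top 46 uM final) for 24 h at 37 C; HiBiT lytic luminescence read.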
% is scaled to controls: 0 for no effect and ±100 for the full control effect; potency is read from the fitted curve at half-maximal effect.

Point of comparison: `CCOC(=O)/C=C(C)/C=C/C=C(C)/C=C/c1c(C)cc(OC)c(C)c1C`, “activity change, negative = inhibition” value -25.1%. Against it:
- CCN(CC)CCNC(=O)COc1ccc(Cl)cc1 — higher, 6.82%
- COC(=O)C1=C(C)NC(C)=C(C(=O)O[C@@H]2CCCN(Cc3ccccc3)C2)[C@@H]1c1cccc([N+](=O)[O-])c1 — the same, -25.1%
- c1ccc(OCc2ccc(CCCN3CCOCC3)cc2)cc1 — higher, -21.6%
- CN(C)/N=N/c1nc[nH]c1C(N)=O — higher, -8.93%
- OC[C@H]1O[C@H](O[C@]2(CCl)O[C@H](CCl)[C@@H](O)[C@@H]2O)[C@H](O)[C@@H](O)[C@H]1Cl — higher, -3.1%
- CC(=O)OCC(=O)[C@@]1(O)[C@H](C)C[C@H]2[C@@H]3CCC4=CC(=O)C=C[C@]4(C)[C@@]3(F)[C@@H](O)C[C@@]21C — higher, -12.2%
- CCCCCCCCCCCCCCCCOP(=O)([O-])OCC[N+](C)(C)C — higher, 24.3%
- COc1cccc(CCc2ccccc2OCC(CN(C)C)OC(=O)CCC(=O)O)c1 (centres undefined) — higher, -15.6%
- CN(C)C(=S)SC(=S)N(C)C — higher, 0.873%
- CC(C)(C(=O)c1cccnc1)c1cccnc1 — higher, 6.41%
- O=C(COc1ccc(Cl)cc1)N1CCN(Cc2ccc3c(c2)OCO3)CC1 — higher, 10.6%
- O=C(OCCOCCO)c1ccccc1Nc1cccc(C(F)(F)F)c1 — higher, -4.07%
- Cc1ccc(Nc2c(F)cccc2Cl)c(CC(=O)O)c1 — higher, -2.2%
- CCN(CC)C(=O)/C(C#N)=C/c1cc(O)c(O)c([N+](=O)[O-])c1 — higher, -14.4%
- CO/N=C1\CN(c2nc3c(cc2F)c(=O)c(C(=O)O)cn3C2CC2)CC1CN (centres undefined) — higher, 7.73%
- NC(=O)c1cc[n+](CC2=C(C(=O)[O-])N3C(=O)[C@@H](NC(=O)Cc4cccs4)[C@H]3SC2)cc1 — higher, -3.03%
- CN1CCC(=C2c3ccccc3Sc3ccccc32)CC1 — higher, -18%
- C[C@@H]1CN(CCCn2c3ccccc3c3ccccc32)C[C@H](C)N1 — higher, -8.68%
- CCCCCCC[N+](CC)(CC)CCCCc1ccc(Cl)cc1 — higher, -7.04%
- CCOC(=O)c1cccc(N)c1 — higher, 0.618%
- Cc1ccc(C(=O)C(C)CN2CCCCC2)cc1 (centres undefined) — higher, 0.448%
- COc1c2occc2c(OC)c2c(=O)cc(C)oc12 — higher, 13.6%
- CN1CCCC(CC2c3ccccc3Sc3ccccc32)C1 (centres undefined) — lower, -26.8%
- NCCCC[C@H](N[C@@H](CCc1ccccc1)C(=O)O)C(=O)N1CCC[C@H]1C(=O)O — higher, 1.21%
- CCCCC1=NC2(CCCC2)C(=O)N1Cc1ccc(-c2ccccc2-c2nn[nH]n2)cc1 — higher, -2%
- COc1ccc(C2C(=O)c3ccccc3C2=O)cc1 — higher, 4.41%
- CC1(C)O[C@@H]2[C@@H](CO[C@@]3(COS(N)(=O)=O)OC(C)(C)O[C@@H]23)O1 — higher, 3.39%
- CCCCCC=CCC=CCCCCCCCC(=O)OCC — higher, -2.1%
- O=C1OC2(c3ccc(O)cc3Oc3cc(O)ccc32)c2ccccc21 — higher, -8.09%
- CCCCOc1ccc(OCCCN2CCOCC2)cc1 — higher, -17.3%
- OC(CCN1CCCCC1)(c1ccccc1)c1ccccc1 — higher, 1.61%

With `Cc1c2oc3c(C)ccc(C(=O)N[C@@H]4C(=O)N[C@H](C(C)C)C(=O)N5CCC[C@H]5C(=O)N(C)CC(=O)N(C)[C@@H](C(C)C)C(=O)O[C@@H]4C)c3nc-2c(C(=O)N[C@@H]2C(=O)N[C@H](C(C)C)C(=O)N3CCC[C@H]3C(=O)N(C)CC(=O)N(C)[C@@H](C(C)C)C(=O)O[C@@H]2C)c(N)c1=O` (I: T[dV]P[Sar][NMeV] / II: T[dV]P[Sar][NMeV]; ester I:1-I:C, II:1-II:C; linker I:N-II:N via Actinocin(9to1)) the Potency was 0.938 µM (active).
With `CCOC(=O)COc1ccc2c(C)c(CCN(CC)CC)c(=O)oc2c1Cl` the Potency was 21 µM (active).
